IDE inh: inhibits human insulin-degrading enzyme in HEK cells; 320,000 tested, 0.41% active; P14735; FAbetaB cleavage, fluorescence polarization; inhibition, % at 5.59 µM; AID 434962;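 active means percent inhibition above the average of all tested compounds plus 3 SD, set per screening campaign, cut at about 16% in these data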;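 further: IDE supplied by intact live HEK cells; FP after avidin binding of uncleaved biotin substrate so inhibition keeps polarization high; 0% = DMSO wells and 100% = 60 µM reference IDE inhibitor Ii1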
ALR H2O2 inh: inhibitors of human sulfhydryl oxidase ALR. P55789. purified ALR, DTT oxidation, H2O2 HRP-luminol luminescence. inhibition, % (test concentration not listed). 290,000 tested, 3.8% active;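 active means mean replicate inhibition above about 79%, with every replicate also reaching it, limit read from the data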
Target sequence (P55789 whole entry, looked up): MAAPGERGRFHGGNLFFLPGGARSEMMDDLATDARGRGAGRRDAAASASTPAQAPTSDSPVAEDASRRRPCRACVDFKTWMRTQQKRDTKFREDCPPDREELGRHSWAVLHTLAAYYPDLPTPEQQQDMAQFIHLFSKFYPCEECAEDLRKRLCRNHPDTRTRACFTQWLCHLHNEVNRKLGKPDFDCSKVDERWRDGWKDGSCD
PolyA inh: yeast polyadenylation inhibition; S. cerevisiae SKY197-pL101 polyadenylation reporter, beta-gal luminescence; efflux-impaired pdr1/pdr3 knockout yeast; score 100 = 6 SD above DMSO; activity score, % at 12 µM; 300,000 tested, 0.02% active; AID 1875;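 active means lowest replicate activity score at least 50, where 100 means six control SD above control mean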;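 further: yeast exposed to compound for 9 h at 30 °C; higher score means more reporter readthrough which indicates perturbed polyadenylation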
IDE act: boosts human insulin-degrading enzyme activity in HEK cells. P14735. FAbeta-B cleavage, fluorescence polarization; 0% vehicle, 100% cell-free pure enzyme wells. activation, % at 5.96 µM. 340,000 tested, 0.073% active. AID 493087;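 active means activation above the mean of all tested compounds plus 3 SD, set per screening campaign, cut at about 17% in these data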
PfM18AAP inh: blocks P. falciparum M18 aspartyl aminopeptidase; recombinant PfM18AAP, H-Glu-NHMec fluorogenic cleavage; 290,000 tested, 1.2% active; inhibition, % at 7.35 µM; AID 1822;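 active means inhibition above the campaign mean inhibition over all tested compounds plus 3 SD, cut at about 28% in these data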;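 further: 0% = plate median of test compound wells and 100% = 2 mM ZnCl2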
CaV13 ICDI inh: Disruptors of the CACNA1D IQ motif to Ca2+-dependent inactivation inhibitor domain association, primary screening, Förster resonance energy transfer in intact living …. HEK cells, CFP/YFP FRET ICDI-IQ, plate reader, 10 min; percent FRET-ratio fall versus neutral wells. inhibition, % at 12.3 µM. 340,000 tested, 0.098% active. AID 743397;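 active means mean replicate inhibition of at least 30% and at least 1% of replicates passing that level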;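 further: 0% = median of the neutral control wells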
An asterisk follows results filed as active; ? = inconclusive; / = no result given; + = active, no number. Compounds with a hit are over-represented: about 4.1% of the library has one in this group of screens.

SMILES	IDE inh	ALR H2O2 inh	PolyA inh	IDE act	PfM18AAP inh	CaV13 ICDI inh
Cc1ccc(CN2CCC=CS2(=O)=O)cc1	/	/	/	/	/	-8
Cc1cc(C)n(CC(O)Cn2ccc3ccccc32)n1 (centres undefined)	8	-16	3	2	4	-7
O=C1CNC(=S)N1c1nc2ccccc2s1	2	95*	?	9	19	-4
CN(C)c1ccc(/C=C/c2cc[n+](C)cc2)cc1	16	99*	-11	-21	19	-10
COc1ccccc1CN=Cc1[nH]c2ccc(Br)c(Cl)c2c1O	0	0	-26	-4	-3	-4
CCN=C1S/C(=C\c2ccc(N3CCOCC3)cc2C)C(=O)N1CC	-1	8	19	5	1	-20
COC(=O)c1ccccc1NC(=O)c1cccnc1	5	1	-5	0	1	-20
CCOC(=O)N1CCN(C(=O)/C(=C\c2cccs2)NC(=O)c2cccs2)CC1	-3	1	18	0	0	-4
O=C(O)C(Cc1ccccc1)N1C(=O)C=CC1=O (centres undefined)	/	/	/	/	/	-4
O=C(O)c1cc(-c2ccc(Cl)s2)nc2ccccc12	-3	93*	3	0	0	-6
NC(=O)C1(N2CCCCC2)CCN(C(=S)Nc2ccccc2)CC1	-1	0	5	5	3	-17
COc1cc(C=NNC(=O)c2ccc(NS(=O)(=O)c3cccs3)cc2)cc(Br)c1O	1	78*	/	1	/	-7
CN(C)S(=O)(=O)c1ccc(-c2cn3ccccc3n2)cc1	2	99*	-5	0	-7	-2
Cc1c(N=C2NN=C(c3ccc(Cl)cc3)CS2)c(=O)n(-c2ccccc2)n1C	-1	97*	2	5	5	-4
COc1ccc(OCC(=O)N2CCC(n3nccc3NC(=O)C3CC3)CC2)cc1	-2	-1	2	7	-3	-5
O=S1(=O)N[C@H](Cc2ccccc2)COc2cccc(N3CCCCC3)c21	/	/	/	/	/	-7
C/C(=N\NC(=O)c1ccncc1)C12CC3CC(CC(C3)C1)C2	8	18	15	-2	-2	-10
Nc1ccc2oc3ccc(N)cc3c(=O)c2c1	4	99*	10	5	24	/
O=c1[nH]cnc2ncc(-c3ccc(O)cc3)nc12	4	100*	-12	-1	/	-5
O=C(CSC1=NCCN1)Nc1cccc(C(F)(F)F)c1	3	100*	-3	6	9	-4
O=C(NCc1ccc2c(c1)OCO2)c1ccc(CS(=O)Cc2cccc(Cl)c2)o1 (centres undefined)	4	94*	0	7	5	-5
O=C(O)CCCCCN1C(=O)/C(=C/c2cn(-c3ccccc3)nc2-c2cccs2)SC1=S	/	/	/	3	/	-6
Cc1c(Cc2ccccc2)c(=O)oc2cc(O)ccc12	1	47	0	7	3	-5
COc1cccc(CNc2ccc(N3CCC(C)CC3)cc2)c1OC	5	98*	-31	6	0	-5
COC(=O)CCCc1nc2ccccc2s1	-5	-16	4	4	3	/
SMILES	IDE inh	ALR H2O2 inh	PolyA inh	IDE act	PfM18AAP inh	CaV13 ICDI inh
O=C(c1cccc(F)c1)N1CCC(c2nc3ccccc3s2)CC1	-3	100*	-15	5	10	-5
C/C(=N\NC(=O)c1ccncc1)c1ccc(N(C)C)cc1	3	91*	5	1	2	-9
CCOC(=O)c1ccc(S(=O)(=O)Nc2nc3cc(S(=O)(=O)NC4=NCCCCC4)ccc3s2)cc1	3	97*	1	-1	-18	0
O=S(=O)(Nc1cccc2c1CCCC2)c1ccc(Cl)cc1	4	84*	-22	2	0	-5
CC(C)(C)NC(=O)CC1C[C@H](C(=O)N2CCOCC2)[C@@]2(CCC3CCCC3)c3[nH]c4ccccc4c3CCN2C1=O (some centres undefined)	2	-2	/	6	/	-6
CCNC(=O)C1(C)CCCN(C(=O)c2nc(C)oc2C)C1 (centres undefined)	/	/	/	/	/	-5
Cc1ccccc1NC(=O)CSc1nc(O)cc(=O)n1C	-3	99*	18	-1	3	-6

Screening results (PubChem)
